HP1b binding inh: blocks HP1-beta chromodomain binding to methylated histone tails. P83916. AlphaScreen HP1-beta / biotin-H3K9me3 peptide binding. Potency, µM (doses to about 114 µM), without a hit: top-dose activity change, negative = inhibition, most hits filed as inhibitors. 0.56% of 390,000 active. AID 540317; further: potency means the concentration at half of the fitted maximal effect; nearly all actives have a fitted effect of over 70% in size
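HP1-beta protein (50 nM final) preincubated 30 min at room temperature with biotinylated H3(1-18)K9me3 peptide (50 nM) in PBS pH 7.4, 0.01% Tween-20, then compound added for 30 min. AlphaScreen streptavidin donor/nickel chelate acceptor beads (10 ug/mL final), 30 min dark, luminescence read.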
BAZ2B block: blocks human BAZ2B. Q9UIF8. AlphaScreen BAZ2B-H3K14Ac peptide displacement. Potency, µM (top dose mostly 114 µM), without a hit: top-dose activity change, negative = inhibition, actives largely listed as inhibitors. 4.4% of 360,000 active; further: potency means the concentration at half of the fitted maximal effect; on the % scale 0 is the no-effect control and ±100 the full control effect; nearly all actives have a fitted effect of over 60% in size
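Multi-concentration screen (max 110 uM) measuring displacement of acetylated histone H3 peptide from BAZ2B by AlphaScreen, using 50 nM protein, 50 nM peptide and 10 ug/mL streptavidin donor plus Ni-chelate acceptor beads.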
GLS inh: glutaminase GLS (human) inhibition | GLS enzymatic activity, qHTS titration | 0.21% of 410,000 active | O94925 | Potency, µM (series often up to 45.5 µM), for inactives: top-dose activity change, negative = inhibition, actives largely listed as inhibitors; further: potency means the concentration at half of the fitted maximal effect; on the % scale 0 is the no-effect control and ±100 the full control effect
Target sequence (O94925 whole entry, looked up): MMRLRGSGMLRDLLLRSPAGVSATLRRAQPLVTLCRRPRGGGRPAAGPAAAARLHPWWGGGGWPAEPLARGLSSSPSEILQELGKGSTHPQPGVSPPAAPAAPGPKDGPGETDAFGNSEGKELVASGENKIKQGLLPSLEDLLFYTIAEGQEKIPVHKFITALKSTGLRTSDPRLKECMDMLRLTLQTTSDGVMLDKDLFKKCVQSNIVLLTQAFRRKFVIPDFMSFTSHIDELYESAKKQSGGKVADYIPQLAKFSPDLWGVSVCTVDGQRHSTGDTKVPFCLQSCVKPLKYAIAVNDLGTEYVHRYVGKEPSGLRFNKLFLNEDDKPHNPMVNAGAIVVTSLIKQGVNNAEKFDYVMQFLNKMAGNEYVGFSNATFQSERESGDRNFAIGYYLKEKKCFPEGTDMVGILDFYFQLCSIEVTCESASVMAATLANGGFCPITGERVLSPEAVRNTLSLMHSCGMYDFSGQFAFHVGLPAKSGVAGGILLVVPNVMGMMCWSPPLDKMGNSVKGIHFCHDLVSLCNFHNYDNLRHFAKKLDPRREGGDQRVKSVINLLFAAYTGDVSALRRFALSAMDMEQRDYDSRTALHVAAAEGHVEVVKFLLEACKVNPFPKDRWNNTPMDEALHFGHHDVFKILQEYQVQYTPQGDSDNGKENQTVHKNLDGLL
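Enzyme dispensed in phosphate buffer (45 mM, pH 8.2, 0.02% Tween-20), compounds pinned in, then 1 mM L-glutamine solution and the glutamate oxidase–HRP–Amplex Red mix added; fluorescence read immediately and again after 30 min at room temperature.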
JMJD2A Tudor: inhibitors of human JMJD2A Tudor domain; O75164; AlphaScreen JMJD2A-Tudor / H3K4me3 peptide binding; Potency, µM (titrated, usually from 114 µM), without a hit: at the highest dose activity change, negative = inhibition, hits mostly inhibitors; 4.4% of 390,000 active; further: potency means the concentration at half of the fitted maximal effect; on the % scale 0 is the no-effect control and ±100 the full control effect; nearly all actives have a fitted effect of over 50% in size
G9a inh-1: G9a (human) methyltransferase inhibition. Q96KQ7. G9a H3K9 monomethylation, AlphaScreen, 2 h. Potency, µM (highest dose often 102 µM), inactives show at the highest dose activity, negative = inhibition, hits mostly inhibitors. 8.8% of 350,000 active; further: potency means the concentration at half of the fitted maximal effect; on the % scale 0 is the no-effect control and ±100 the full control effect; nearly all actives have a fitted effect of over 75% in size
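Using a bead-based AlphaScreen, monomethylated H3K9 product from 2 h room-temperature reactions (G9a 20 nM, peptide 500 nM, SAM 20 uM) was detected with 0.5 ug/mL rabbit anti-H3K9me1 antibody.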
G9a inh-2: inhibits human G9a histone lysine methyltransferase, hit confirmation | 89% of 370 active | shares compounds with JMJD2A Tudor | G9a H3K9 monomethylation, AlphaScreen, 2 h | AID 588344 | Potency, µM, actives largely listed as inhibitors; further: potency means the concentration at half of the fitted maximal effect; nearly all actives have a fitted effect of over 65% in size
RGS4 inh: confirmation of human RGS4 inhibitors | shares compounds with JMJD2A Tudor | RGS4 GAP activity, Transcreener GDP fluorescence polarization | Potency, µM, actives largely listed as inhibitors | 80% of 25 active | AID 602388
* hit, by the source's call; [ ] = remark or other dose. The list is not random: actives were taken first. Their share in the collection is about 10%. The call rests on the fitted dose curve; in most records, active means well fitted curve in the direction sought with a large enough effect; inconclusive means small, poorly fitted or top-dose-only effect, or another doubt; inactive means no such curve, though single readings can be large; an effect the other way counts as inactive or inconclusive.

Screening Cn1c(SCC(=O)NC2CCCCC2)nnc1-c1cccc(N)c1 returned HP1b binding inh 29%, BAZ2B block 7%, GLS inh 1%, JMJD2A Tudor -6%, G9a inh-1 1.6µM* and G9a inh-2 2.8*.
For CCC(C(=O)NCc1ccco1)N(C(=O)CNS(=O)(=O)c1ccccc1)c1ccc(F)cc1 (centres undefined) the results were HP1b binding inh 9%, BAZ2B block -13%, GLS inh -6%, JMJD2A Tudor -24% and G9a inh-1 15%[59 µM].
Screening COc1ccccc1Nc1ncc(-c2cccs2)s1 returned HP1b binding inh inconclusive, BAZ2B block inconclusive, GLS inh 32%, JMJD2A Tudor inconclusive, G9a inh-1 inconclusive and RGS4 inh inconclusive.
N#CC1=C(S)N(c2ccccc2)C(c2ccc(-c3ccc(Cl)c(Cl)c3)o2)NC1=O (centres undefined) was read as HP1b binding inh -6%, BAZ2B block inconclusive, GLS inh -1%, JMJD2A Tudor inconclusive and G9a inh-1 inconclusive.
For COCCCn1c(SCC(N)=O)nnc1-c1ccccc1 the results were HP1b binding inh 18%, BAZ2B block 6%, GLS inh 2%, JMJD2A Tudor -19% and G9a inh-1 17%[59 µM].
For CCN(CC)S(=O)(=O)c1cccc(C(=O)OC2CC(C)OC2=O)c1 (centres undefined) the results were HP1b binding inh 20%, BAZ2B block -16%, GLS inh -2%, JMJD2A Tudor -23% and G9a inh-1 22%.
For CCn1c2ccccc2c2cc(CN3CCN(Cc4ccc(Cl)cc4)CC3)ccc21 the results were HP1b binding inh inconclusive, BAZ2B block 16µM*, GLS inh 8%, JMJD2A Tudor 7.9µM*, G9a inh-1 0.5µM* and G9a inh-2 22*.
Screening Cc1ccc(CNC(=O)CCS(=O)(=O)c2ccc3nc(C)sc3c2)cc1 returned HP1b binding inh 47%, BAZ2B block 2%, GLS inh -8%, JMJD2A Tudor -1% and G9a inh-1 14%.
Screening COCC(=O)Nc1ccc(N(C)C)cc1 returned HP1b binding inh 27%, BAZ2B block 3%, GLS inh 8%, JMJD2A Tudor -11%, G9a inh-1 2.5µM* and G9a inh-2 3.2*.
CCN(CC)c1ccc(NC(=O)COc2ccc(C)cc2)cc1 was read as HP1b binding inh -13%, BAZ2B block inconclusive, GLS inh 1%, JMJD2A Tudor inconclusive, G9a inh-1 1.4µM* and G9a inh-2 2.8*.
For Cc1ccc(OCCCCN2CCCCC2)c(C)c1 the results were HP1b binding inh 36%, BAZ2B block 0%, GLS inh -2%, JMJD2A Tudor -9% and G9a inh-1 -11%.
Screening O=C(Nc1nnc(-c2ccccc2)s1)C1CCCN(C(=O)c2ccoc2)C1 (centres undefined) returned HP1b binding inh inconclusive, JMJD2A Tudor -33% and RGS4 inh 24*.
`Cc1ccc(NC(=O)CNc2ccc(OC(C)C)cc2)cc1` gave HP1b binding inh -14%, BAZ2B block 50µM*, GLS inh -31%, JMJD2A Tudor inconclusive, G9a inh-1 0.79µM* and G9a inh-2 7.9*.
For COc1ccc(Cl)cc1NC(=O)c1cnc(N2CCCCC2)c2ccccc12 the results were HP1b binding inh 83%[57 µM], BAZ2B block 32%, GLS inh 4%, JMJD2A Tudor 47% and G9a inh-1 93%[59 µM].
For O=C(C1CCCO1)N1CCN(Cc2c(O)ccc3ccccc23)CC1 (centres undefined) the results were HP1b binding inh -32%, BAZ2B block 5%, GLS inh 31%, JMJD2A Tudor 79µM*, G9a inh-1 1.4µM* and G9a inh-2 0.36*.
Screening COc1cccc(C(=O)COc2ccc3ccc(=O)oc3c2)c1 returned HP1b binding inh 15%, BAZ2B block 1%, GLS inh -6%, JMJD2A Tudor -3% and G9a inh-1 13%.

Source: PubChem BioAssay (National Center for Advancing Translational Sciences (NCATS))
